The list is not random: actives were taken first. Their share in the collection is about 0.54%.
CatB mix inh = human cathepsin B inhibition by mixtures; Purified cathepsin B, AMC dipeptide fluorescence, compound mixtures; P07858; inhibition, %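 (ten-compound pools at 5 µM per compound and 50 µM total)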; AID 488; 62,000 tested, 0.06% active; in the data active = inhibition above about 22%, passing the limit was not always enough; inconclusive = no clear call, values can overlap the other calls
Cathepsin G inh = inhibitors of human cathepsin G; P08311; purified enzyme, AMC-tetrapeptide fluorescence, pooled mixtures; inhibition, % at 5 µM (by protocol); 62,000 tested, 0.2% active;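 active = inhibition above 20% in each of the two mixture wells holding the compound; inactive = inhibition of 20% or less in either well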
Target sequence (P08311 21-244 limits assumed): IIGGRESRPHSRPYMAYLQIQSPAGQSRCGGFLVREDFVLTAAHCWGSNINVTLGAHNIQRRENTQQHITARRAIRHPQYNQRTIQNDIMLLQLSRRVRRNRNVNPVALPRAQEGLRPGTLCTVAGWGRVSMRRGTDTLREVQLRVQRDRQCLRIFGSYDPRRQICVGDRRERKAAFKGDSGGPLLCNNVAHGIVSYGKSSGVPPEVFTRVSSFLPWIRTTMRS
CatS block = human cathepsin S inhibition; 62,000 tested, 0.06% active; inhibition, %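 (tested at 5 µM per compound within 10-compound mixtures)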; AID 501; recombinant cathepsin S, AMC dipeptide fluorescence, pooled mixtures; in the data active = inhibition above about 32%, passing the limit was not always enough; inconclusive = no clear call, values can overlap the other calls
CatB block = human cathepsin B inhibition. purified cathepsin B, fluorogenic substrate, fluorescence. inhibition, %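 (tested at 10 µM)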. 63,000 tested, 0.1% active; in the data active = inhibition above about 21%
C1s block = human complement C1s inhibition; purified C1s, fluorogenic AMC substrate, pooled mixtures; mean inhibition % of two 10-compound mixtures (hits give high values), % at 5 µM (by protocol); 62,000 tested, 0.16% active; P09871; AID 538;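 active = inhibition above 20% in each of the two 10-compound mixture wells holding the compound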
CatL inh = inhibitors of human cathepsin L. P07711. purified cathepsin L, fluorogenic substrate, fluorescence. inhibition, %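 (tested at 10 µM)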. 58,000 tested, 0.17% active. AID 460; in the data active = inhibition above about 45%
A number is an active result; - = inactive; ? = inconclusive; . = no result shown.

SMILES	CatB mix inh	Cathepsin G inh	CatS block	CatB block	C1s block	CatL inh
CCn1nc(-c2cccs2)nc2c(=O)n(C)c(=O)nc1-2	86.0	-	86.8	81.9	-	81.3
Cc1nc2c(c(C)nn2-c2ccccc2)c(C)c1CCC(=O)N1CCC2(CC1)OCCO2	-	-	-	-	-	-
CN(C)P(=O)(C(Cl)=C(N1CCCCC1)N1CCCCC1)N(C)C	-	-	-	-	-	-
COc1ccccc1CN1CCCCC1c1cccnc1 (configuration not stated)	-	-	-	-	58.9	-
CC1=C(C(=O)N2CCC3(CC2)OCCO3)C2(CCC(C)CC2)OC1=O (configuration not stated)	-	-	-	-	-	-
NCC1(CC(=O)O)CCCCC1	-	-	-	-	-	-
COc1ccccc1N1CCN(Cc2ccccc2Cl)CC1	-	-	-	-	-	.
CCc1ccccc1NC(=O)CSc1nnc([C@@H](N)Cc2c[nH]c3ccccc23)o1	-	-	-	-	-	119.7
Cc1ccc(NC(=O)CSc2nnc([C@@H](N)Cc3c[nH]c4ccccc34)o2)c(C)c1	-	-	-	-	-	92.8
Cn1cccc1CNCCc1ccccc1F	-	-	-	-	-	54.1
COc1cc2c(cc1OC)-c1c(OC)c(OC)cc3c1C(C2)N(C)CC3 (configuration not stated)	-	-	?	26.6	-	-
COC(=O)c1c(C)[nH]c(C(=O)C(Cc2ccccc2)N(C)C)c1C (configuration not stated)	-	-	-	-	-	-
